According to PubChem BioAssay (NCI):
This is part of a sample that, as a whole, favours compounds with a hit. Of some 83,000 tested, about 20% had one in any assay.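 Cells were grown in 96-well plates and exposed to the test compound at a single concentration for 48 hours; results are reported as percent growth, with values below 10 considered active.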 Active and inactive are the calls of the source.

system: U251 CNS; experiment: NCI-60 one-dose screen, 48 h (100 = growth as untreated, 0 = no growth, -100 = all killed); settings: 10 µM unless noted
Protocol: Growth inhibition of the U251 human tumor cell line is measured as a screen for anti-cancer activity. Cells are grown in 96 well plates and exposed to the test compound for 48 hours. Compounds are tested at a single concentration, which is 10^-5 M for most compounds. The reported endpoint is percent growth (GI% or GIPRCNT), where numbers from 0 - 100% represent growth inhibition, and numbers from -100% - 0 represent cell death. For example, a value of 40 represents 60% growth inhibition. A value of 0 means no net growth occurred over the course of the experiment. A value of -40 indicates 40% of cells at the beginning of the experiment died by the end of the experiment. A value of -100 means all cells are dead at the end of the experiment.
NCI-60 Human Tumor Cell Lines Screen was performed using the standard one-dose NCI protocol, which is described in more detail at https://dtp.cancer.gov/discovery_development/nci-60/default.htm.
Compounds with GIPRCNT values below 10 were considered active. Activity score was based on GIPRCNT using the following formula: […]
Score is 0 for GIPRCNT values of 100 or above, 50 for GIPRCNT values of 0, and 100 for GIPRCNT values of -100.

Compound | growth
O=c1oc2cc(OS(=O)(=O)c3ccc(F)cc3)ccc2c2c1CCCCC2 | 57.6% (inactive)
O=S(=O)(NCCCNc1cc(-c2cn(-c3ccccc3)nc2-c2cccc(O)c2)ccn1)c1ccc(Br)cc1 | 4.89% (active)
COc1ccc(-c2nc3sccn3c2-c2ccnc(NCCCNS(=O)(=O)c3ccc(F)cc3)n2)cc1 | 26.1% (inactive)
C=C1C(=O)O[C@H]2[C@H]1CC/C(Cn1cc(-c3ccccc3C(F)(F)F)nn1)=C\CC[C@@]1(C)O[C@@H]21 | 13.1% (inactive)
COc1cc(/C=C/C(=O)c2ccc(NC(=O)CN3CCN(c4cc5c(cc4F)c(=O)c(C(=O)O)cn5C4CC4)CC3)cc2)cc(OC)c1OC | -55.8% (active)
Cc1cc(NC(=O)COC(=O)c2sc3cc(F)ccc3c2Cl)no1 | 106% (inactive)
CC/C=C\C[C@H]1C/C=C2/C(=O)C(Cl)=C[C@@H]2C/C=C\CCCC(=O)O1 | -79.2% (active)
CC(C)C[C@H](NC(=O)Cn1ccc(NCc2ccccc2)cc1=O)B(O)O | 44.6% (inactive)
Cc1ccc(-c2csc3nc(C)c(CCCl)c(=O)n23)cc1 | 106% (inactive)
COc1cc(CNC(=O)CCSc2nc3ccccc3c(=O)n2Cc2cc(OC)c(OC)c(OC)c2)cc(OC)c1OC | 38.3% (inactive)
CCCCCc1c(C)[nH]c(/C=c2\[nH]/c(=C3/C=c4ccccc4=N3)cc2OC)c1C | -95.1% (active)
COc1ccc(/C=C/C(=O)/C=C/c2cc3ccc(Cl)cc3[nH]c2=O)cc1 | 53.3% (inactive)
COc1ccc(/C=C/C(=O)OCC(=O)NNC(=O)c2ccccc2)cc1OC | 97% (inactive)
O=C1CCCCN1CCCCC#Cc1ccccc1C#Cc1ccccn1 | 88.9% (inactive)
Cc1cc(C)c(S(=O)(=O)N2CCN(c3cc4c(cc3F)c(=O)c(C(=O)O)cn4C3CC3)CC2)c(C)c1 | 19.7% (inactive)
O=S(=O)(NCCCNc1nccc(-c2c(-c3ccccc3)nc3sccn23)n1)c1ccc(F)cc1 | 46.4% (inactive)
CC1CCc2c(sc(NC(=O)CSc3nnc4ccccn34)c2C(N)=O)C1 (stereo not given) | 108% (inactive)
C=C1C(=O)O[C@H]2[C@H]1CC/C(Cn1cc(-c3ccc(N)cc3)nn1)=C\CC[C@@]1(C)O[C@@H]21 | 34.1% (inactive)
O=C(/C=C/c1ccccc1)n1c(-c2ccc(Cl)cc2)nc2ccccc21 | -0.388% (active)
COc1ccc(N=C2NN=C(c3ccc(F)cc3)CS2)cc1OC | 87.4% (inactive)

Compound | growth
Cc1cc(C(=O)O)c(N)c(C)n1 | 104% (inactive)
COc1cc(OC)cc(-c2n[nH]nc2-c2ccc3c(c2)OCO3)c1 | 7.92% (active)
CCc1cccc(C)c1NC(=O)c1sc2nc3c(cc2c1N)C(=O)CCC3 | 2.81% (active)
O=C(OCCCCOC(=O)n1cnc2ccccc21)n1cnc2ccccc21 | 99.5% (inactive)
C=C1C(=O)O[C@H]2[C@H]1CC/C(COC(=O)NCc1cc(OC)c(OC)c(OC)c1)=C\CC[C@@]1(C)O[C@@H]21 | 81.3% (inactive)
Nc1nc(-c2ccccc2)cs1 | 98.9% (inactive)
Cc1ccc(S(=O)(=O)NCCCNc2nccc(-c3c(-c4ccccc4)nc4sccn34)n2)cc1 | 63.1% (inactive)
O=C1CCCCC=C1C[N+](=O)[O-] | 88.4% (inactive)
ClC1=C(Cl)C(Cl)=C(Cl)C1=Cc1ccc(Cl)cc1Cl | -75.1% (active)
CCn1cc(C(=O)O)c(=O)c2cc(F)c(N3CCN(S(=O)(=O)c4ccc(OC)c(OC)c4)CC3)cc21 | 106% (inactive)
CCCCCCCCCCC/C=C\C[C@H](O)C/C=C1/C(=O)C=C[C@@H]1C/C=C\CCCC(=O)OC | -69% (active)
O=C(c1c[nH]c2ccccc12)C(Sc1nc2ccccc2c(=O)[nH]1)c1ccccc1 (stereo not given) | 101% (inactive)
CC(C)[C@H](CO)Nc1nc(Nc2ccc(C(=O)NCCNS(=O)(=O)c3cccc4c(N(C)C)cccc34)c(Cl)c2)c2ncn(C(C)C)c2n1 | 1.44% (active)
CC(=O)OC[Si](C)(C)c1ccccc1 | 93.7% (inactive)
Cn1c(-c2nonc2NC(=O)c2ccc(F)cc2)nc2ccccc21 | 108% (inactive)
Clc1cccc(Cl)c1Cn1c(-c2cncs2)nc2ccccc21 | 93.7% (inactive)
O=P([O-])(O)OP(=O)([O-])O.[NH-][C@H]1CCCC[C@@H]1[NH-].[OH-].[OH-].[Pt+4] | 91.1% (inactive)
COc1cccc(-n2cc(-c3nc(Cl)c4ccccc4n3)nn2)c1 | 153% (inactive)
N#CC1=C(N)n2nc(-c3ccncc3)nc2NC1c1cccc2ccccc12 (stereo not given) | 86.7% (inactive)
COc1cc(-c2n[nH]nc2-c2ccc3c(c2)OCCO3)cc(OC)c1OC | -27.3% (active)
